This is an account of results in PubChem BioAssay AID1850 (Southern Research Specialized Biocontainment Screening …, 2009).

A word on the inhibition: it is the change of the read-out against control, counted positive when it falls.

Molecules are shown by their SMILES. The campaign covered roughly 310,000 compounds. About 1,000 (0.32%) were called active. How the calls were made is not given here. The list is a sample of the results. Entries with a potency or affinity are not part of this list.

A short description of the experiment: Inhibition of PhoP regulon, Salmonella typhi GFP reporter cells, confirmation, 4 h (AID 1850).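 Further: 0% = induced wells with vehicle and 100% = uninduced wells.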 The conditions noted are these: Salmonella Typhi PhoP-promoter GFP reporter, fluorescence, at 50 µM, stronger effect = higher value.
Regarding `COCCCNC(=O)C(F)(F)C(F)(F)C(=O)NCCCOC`, the inhibition is -11.6% (inactive).
Consider `S=C(NCCc1ccccn1)Nc1ccccc1`, for which the inhibition is 7.23% (inactive).
In the case of `Cc1cc(C)c(NC(=O)COc2nncc3ccccc23)c(C)c1`, the inhibition is -9.5% (inactive).
With `Cc1cccc(C)c1NC(=O)C[N+](C)(C)CC(O)COc1cccc2ccccc12` (centres undefined), the inhibition is -1.2% (inactive).
Take `CCn1cc(/C=C/C(=O)c2ccc(O)cc2)c(C)n1`: the inhibition was 2.07% (inactive).
Turning to `O=c1c2ccccc2nc(-c2ccc([N+](=O)[O-])cc2)n1-c1ccccc1`, the inhibition was -1.83% (inactive).
As to `O=S1(=O)NC(=NC2CCCCCC2)c2ccccc21`, the inhibition is -8.09% (inactive).
With `c1ccc2c(c1)C(=NCC1CCCO1)NC2=NCC1CCCO1` (centres undefined) the figure was -5.37% (inactive).
Take `CCOC(=O)[C@@H]1[C@H]2COc3cc(OC)ccc3[C@H]2N2C(=O)N(c3ccc(C(F)(F)F)cc3)C(=O)[C@@]12C`: the inhibition is -14.6% (inactive).
Turning to `CC(=O)c1c(C)[n+]([O-])c2ccc3c(non3O)c12`, the inhibition was 14.6% (inactive).
For the molecule `CCOC(=O)c1c(C)[n+]([O-])c2ccc3c(non3O)c12`, the inhibition is -9.19% (inactive).
Take `CCCn1c(SCC(=O)OCc2ccccc2)nc2c1c(=O)n(C)c(=O)n2C`: the inhibition is -3.63% (inactive).
Take `Cc1ccc(S(=O)(=O)N(C)C)cc1NC(=O)COC(=O)/C=C/c1ccc2ccccc2n1`: the inhibition was -5.07% (inactive).
Consider `CCOc1ccc(NC(=O)C(=O)NCCN2CCN(S(=O)(=O)c3ccccc3)CC2)cc1`, for which the inhibition was 3.61% (inactive).
For the molecule `O=C1[C@@H]2C(c3cccnc3)=NO[C@@H]2C(=O)N1c1ccc(Br)cc1`, the inhibition is -5.51% (inactive).
`COc1cc2cccc(OC)c(=O)c2c(O)c1OC`: the inhibition is -19.1% (inactive).
As for `Oc1cccc2cc3cccc(O)c3c(O)c12`, the inhibition is 7.19% (inactive).
In the case of `Cc1ccc(S(=O)(=O)NCC2CCC(C(=O)N3CCN(C)CC3)CC2)cc1` (centres undefined) it was 5.88% (inactive); in that of `CC(C)(C)Cc1nnc(NS(=O)(=O)c2ccc([N+](=O)[O-])cc2)s1`, -2.4% (inactive); in that of `CC(Nc1nc(N2CCN(S(C)(=O)=O)CC2)nc2ccccc12)c1ccccc1` (centres undefined), -4.59% (inactive).
For `CC(Nc1nc(-c2ccccc2)nc2ccccc12)c1ccccc1` (centres undefined), the inhibition is 18% (inactive).
As for `CC(Nc1nc(N2CCNCC2)nc2ccccc12)c1ccccc1` (centres undefined), the inhibition is 17.9% (inactive).
Regarding `OCCNc1nc(N2CCCCC2)nc2ccccc12`, the inhibition was 4.37% (inactive).
In the case of `CC(C)S(=O)(=O)c1nsc2nc(=O)c(/C=C3\C=Nc4ccccc43)c(N)n12`, the inhibition was -9.31% (inactive).
With `Cc1occc1C(=O)NNC(=O)Nc1ccc([N+](=O)[O-])cc1` the figure was 0.48% (inactive); with `CC(C)(Oc1ccc(Cl)cc1)C(=O)NCCN1C(=O)S/C(=C/c2cccnc2)C1=O`, -8.14% (inactive); with `O=C(CN1CCN(Cc2ccc3c(c2)OCO3)CC1)Nc1ccc(F)cc1`, 2.19% (inactive).
With `O=C(O)C1C2C=CC(O2)C1C(=O)NCc1ccc2c(c1)OCO2` (centres undefined) the figure was 4.49% (inactive).
With `O=C(O)C(Cc1c[nH]c2ccccc12)NS(=O)(=O)c1ccc2ccccc2c1` (centres undefined) the figure was -4.9% (inactive).
